Measured values reported in ChEMBL document CHEMBL3988442, “University of Dundee, Small-Polar-MMV Screening Library” (2021).
For some assays here: Measured potencies and affinities stand elsewhere.

Tests used:
Parameters in all cases: scale not given: direction of the effect not stated beside the values
[1] = biological target: Protein translocase subunit SecA (Escherichia coli (strain K12)) (UniProt P10408); assay: Assay to Identify E. coli SecA ATPase Inhibitors; format: functional; conditions: 30 µM
Sequence of Protein translocase subunit SecA (Escherichia coli (strain K12)) (P10408 whole entry): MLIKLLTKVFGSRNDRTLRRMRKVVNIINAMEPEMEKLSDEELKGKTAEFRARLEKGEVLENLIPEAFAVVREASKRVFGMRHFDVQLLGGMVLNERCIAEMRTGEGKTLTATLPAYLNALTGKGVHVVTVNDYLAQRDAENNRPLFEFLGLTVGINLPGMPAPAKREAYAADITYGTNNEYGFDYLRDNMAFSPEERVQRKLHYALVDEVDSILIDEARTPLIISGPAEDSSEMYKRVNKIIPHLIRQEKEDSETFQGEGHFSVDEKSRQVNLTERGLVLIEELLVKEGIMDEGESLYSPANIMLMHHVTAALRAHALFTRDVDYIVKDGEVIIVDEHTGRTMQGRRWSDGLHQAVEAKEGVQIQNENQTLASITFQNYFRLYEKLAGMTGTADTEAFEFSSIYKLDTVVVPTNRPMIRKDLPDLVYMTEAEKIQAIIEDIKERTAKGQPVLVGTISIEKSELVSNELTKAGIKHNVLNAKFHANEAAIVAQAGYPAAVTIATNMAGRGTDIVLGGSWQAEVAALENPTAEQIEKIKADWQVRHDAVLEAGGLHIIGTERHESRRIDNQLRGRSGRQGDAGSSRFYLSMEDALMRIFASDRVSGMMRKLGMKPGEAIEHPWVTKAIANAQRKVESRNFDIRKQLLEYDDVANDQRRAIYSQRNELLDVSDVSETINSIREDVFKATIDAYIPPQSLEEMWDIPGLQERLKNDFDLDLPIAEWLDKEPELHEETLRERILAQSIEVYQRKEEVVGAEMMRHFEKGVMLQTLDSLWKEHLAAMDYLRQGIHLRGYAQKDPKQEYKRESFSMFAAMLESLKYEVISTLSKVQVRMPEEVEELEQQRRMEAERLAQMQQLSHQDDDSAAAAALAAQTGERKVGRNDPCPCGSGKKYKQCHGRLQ

[2] = biological target: T1, Ubiquitin-activating enzyme e1, putative (Leishmania donovani (strain BPK282A1)) (UniProt E9BSI1); assay: Leishmania donovani Ubiquitin Activating Enzyme (LdE1); format: functional; conditions: 30 µM
T1 sequence (whole entry): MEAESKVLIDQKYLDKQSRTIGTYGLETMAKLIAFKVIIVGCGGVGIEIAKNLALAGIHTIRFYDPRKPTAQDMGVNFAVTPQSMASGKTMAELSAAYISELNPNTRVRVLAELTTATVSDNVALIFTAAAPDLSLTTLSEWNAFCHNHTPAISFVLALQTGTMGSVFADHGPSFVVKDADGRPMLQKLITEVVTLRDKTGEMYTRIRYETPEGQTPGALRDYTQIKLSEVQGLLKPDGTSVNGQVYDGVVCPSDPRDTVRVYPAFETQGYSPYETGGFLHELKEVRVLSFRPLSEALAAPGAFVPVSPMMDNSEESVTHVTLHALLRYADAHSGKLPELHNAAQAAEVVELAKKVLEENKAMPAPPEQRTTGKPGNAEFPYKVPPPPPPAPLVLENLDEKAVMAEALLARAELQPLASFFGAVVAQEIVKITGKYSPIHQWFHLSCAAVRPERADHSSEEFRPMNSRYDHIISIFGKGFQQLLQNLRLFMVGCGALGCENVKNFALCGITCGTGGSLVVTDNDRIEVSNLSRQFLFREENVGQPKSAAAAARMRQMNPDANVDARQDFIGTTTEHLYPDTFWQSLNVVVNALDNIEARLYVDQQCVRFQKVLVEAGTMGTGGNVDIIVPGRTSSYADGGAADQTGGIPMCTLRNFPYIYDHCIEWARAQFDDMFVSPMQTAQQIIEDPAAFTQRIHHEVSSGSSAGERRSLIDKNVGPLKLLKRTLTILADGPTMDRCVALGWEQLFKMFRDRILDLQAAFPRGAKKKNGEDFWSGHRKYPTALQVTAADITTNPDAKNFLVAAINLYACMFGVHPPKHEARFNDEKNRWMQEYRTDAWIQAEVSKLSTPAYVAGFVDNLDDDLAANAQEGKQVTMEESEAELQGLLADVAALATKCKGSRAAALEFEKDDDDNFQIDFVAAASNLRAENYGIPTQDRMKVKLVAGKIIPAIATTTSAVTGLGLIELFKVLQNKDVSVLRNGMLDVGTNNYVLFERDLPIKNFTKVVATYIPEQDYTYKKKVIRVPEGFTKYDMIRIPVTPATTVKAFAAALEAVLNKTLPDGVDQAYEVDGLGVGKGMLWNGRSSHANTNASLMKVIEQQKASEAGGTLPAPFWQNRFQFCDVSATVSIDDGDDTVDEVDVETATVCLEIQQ

[3] = biological target: AMP-activated protein kinase, AMPK (Homo sapiens) (UniProt P54646+O43741+P54619+Q9UGJ0+Q9Y478+Q13131+Q9UGI9); assay: AMP-dependent Kinase enzyme assay. An in vitro enzyme assay that detects ADP turnover that is directly proportional to AMPK activity. This uses naive AMPK that is activated during the assay with MK-8722; format: functional; conditions: 30 µM
[4] = biological target: Sialic acid-binding Ig-like lectin 9 (Homo sapiens) (UniProt Q9Y336); assay: Hs-Siglec9 ALPHAscreen SOP 20170721; conditions: 10 µM
Sequence of Sialic acid-binding Ig-like lectin 9 (Homo sapiens) (Q9Y336 whole entry): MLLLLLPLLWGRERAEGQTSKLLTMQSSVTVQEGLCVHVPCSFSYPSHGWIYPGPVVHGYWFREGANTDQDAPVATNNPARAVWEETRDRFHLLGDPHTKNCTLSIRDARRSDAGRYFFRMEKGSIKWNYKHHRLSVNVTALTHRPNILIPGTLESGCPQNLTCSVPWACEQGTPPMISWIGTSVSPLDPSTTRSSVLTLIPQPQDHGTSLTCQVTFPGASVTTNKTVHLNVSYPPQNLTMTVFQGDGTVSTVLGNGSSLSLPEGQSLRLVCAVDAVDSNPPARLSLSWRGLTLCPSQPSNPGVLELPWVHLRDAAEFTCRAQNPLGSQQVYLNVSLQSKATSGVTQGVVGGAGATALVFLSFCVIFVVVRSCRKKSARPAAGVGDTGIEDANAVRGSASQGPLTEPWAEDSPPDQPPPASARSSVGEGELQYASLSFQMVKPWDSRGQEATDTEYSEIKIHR

Trypanosoma cruzi = assay: Trypanosoma cruzi phosphomannomutase and mannose-1-phosphate guanylyltransferase assay; format: functional; conditions: 10 µM
[5] = biological target: T2, Arginase-2, mitochondrial (Homo sapiens) (UniProt P78540); assay: in vitro enzyme assay to detect the production of urea directly proportional to the activity of Arginase II; format: functional; conditions: 33.3 µM; note: in the data most compounds retested in dose-response had high values
T2 sequence (whole entry): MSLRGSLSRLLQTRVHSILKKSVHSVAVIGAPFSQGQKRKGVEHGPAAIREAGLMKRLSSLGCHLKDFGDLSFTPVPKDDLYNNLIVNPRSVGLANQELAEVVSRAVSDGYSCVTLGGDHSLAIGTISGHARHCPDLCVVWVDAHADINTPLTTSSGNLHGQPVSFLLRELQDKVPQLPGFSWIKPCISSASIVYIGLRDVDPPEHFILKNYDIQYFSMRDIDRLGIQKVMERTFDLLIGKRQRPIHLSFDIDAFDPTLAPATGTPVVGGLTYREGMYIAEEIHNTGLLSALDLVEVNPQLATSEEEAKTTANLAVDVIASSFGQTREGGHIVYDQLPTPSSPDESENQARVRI

[6] = biological target: T3, Proteasome subunit beta (Trypanosoma cruzi) (UniProt O96673); assay: Trypanosoma cruzi proteasome chymotrypsin-like activity (TcProtChymo) assay.; note: in the data most compounds retested in dose-response had high values; format: functional; conditions: 9.37 µM
T3 sequence (whole entry): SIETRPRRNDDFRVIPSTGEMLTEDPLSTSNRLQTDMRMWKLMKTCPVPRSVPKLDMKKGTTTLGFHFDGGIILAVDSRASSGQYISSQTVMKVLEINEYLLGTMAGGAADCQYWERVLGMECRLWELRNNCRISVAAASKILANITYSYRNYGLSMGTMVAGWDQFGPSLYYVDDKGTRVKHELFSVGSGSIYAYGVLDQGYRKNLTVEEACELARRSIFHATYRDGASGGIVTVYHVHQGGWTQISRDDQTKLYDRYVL

Homo sapiens = species: Homo sapiens; assay: To identify inhibition of the IFN signalling (Jak-Stat) pathway via expression of an eGFP reporter gene under the control of an IFN-stimulated response element (ISRE) containing MxA promoter.; format: functional; conditions: 30 µM
[7] = biological target: T4, Tyrosyl-tRNA synthetase, putative (Trypanosoma cruzi (strain CL Brener)) (UniProt Q4DSP6); assay: Trypanosoma cruzi tyrosyl tRNA synthetase (TcYRS) _High Tyrosine SOP; format: functional; conditions: 30 µM; note: in the data most compounds retested in dose-response had high values
T4 sequence (whole entry): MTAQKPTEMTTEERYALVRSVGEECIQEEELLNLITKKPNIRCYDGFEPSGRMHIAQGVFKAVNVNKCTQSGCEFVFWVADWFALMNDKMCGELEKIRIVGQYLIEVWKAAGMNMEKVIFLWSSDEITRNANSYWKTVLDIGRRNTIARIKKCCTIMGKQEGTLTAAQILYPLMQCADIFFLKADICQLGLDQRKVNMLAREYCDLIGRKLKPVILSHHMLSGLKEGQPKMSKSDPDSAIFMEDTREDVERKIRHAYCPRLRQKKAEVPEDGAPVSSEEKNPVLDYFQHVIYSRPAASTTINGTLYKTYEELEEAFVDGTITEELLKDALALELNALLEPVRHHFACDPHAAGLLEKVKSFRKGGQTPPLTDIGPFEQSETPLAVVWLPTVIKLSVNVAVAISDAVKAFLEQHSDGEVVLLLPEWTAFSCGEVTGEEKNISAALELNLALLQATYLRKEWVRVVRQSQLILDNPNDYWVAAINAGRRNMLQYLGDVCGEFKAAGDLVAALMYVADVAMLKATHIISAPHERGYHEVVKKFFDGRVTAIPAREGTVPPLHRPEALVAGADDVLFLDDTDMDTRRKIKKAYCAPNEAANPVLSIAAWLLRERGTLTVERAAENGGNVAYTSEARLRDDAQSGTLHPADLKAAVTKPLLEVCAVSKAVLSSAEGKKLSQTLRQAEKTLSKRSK

[8] = biological target: T4, Tyrosyl-tRNA synthetase, putative (Trypanosoma cruzi (strain CL Brener)); assay: Trypanosoma cruzi tyrosyl tRNA synthetase (TcYRS) SOP; format: functional; conditions: 30 µM
[9] = biological target: Chromo domain-containing protein 1 (Saccharomyces cerevisiae (strain ATCC 204508 / S288c) (Baker's yeast)) (UniProt P32657); assay: ScCHD-1 Enzyme Inhibition Assay; format: functional; conditions: 30 µM; note: in the data most compounds retested in dose-response had high values
Sequence of Chromo domain-containing protein 1 (Saccharomyces cerevisiae (strain ATCC 204508 / S288c) (Baker's yeast)) (P32657 whole entry, the tested form may be a part): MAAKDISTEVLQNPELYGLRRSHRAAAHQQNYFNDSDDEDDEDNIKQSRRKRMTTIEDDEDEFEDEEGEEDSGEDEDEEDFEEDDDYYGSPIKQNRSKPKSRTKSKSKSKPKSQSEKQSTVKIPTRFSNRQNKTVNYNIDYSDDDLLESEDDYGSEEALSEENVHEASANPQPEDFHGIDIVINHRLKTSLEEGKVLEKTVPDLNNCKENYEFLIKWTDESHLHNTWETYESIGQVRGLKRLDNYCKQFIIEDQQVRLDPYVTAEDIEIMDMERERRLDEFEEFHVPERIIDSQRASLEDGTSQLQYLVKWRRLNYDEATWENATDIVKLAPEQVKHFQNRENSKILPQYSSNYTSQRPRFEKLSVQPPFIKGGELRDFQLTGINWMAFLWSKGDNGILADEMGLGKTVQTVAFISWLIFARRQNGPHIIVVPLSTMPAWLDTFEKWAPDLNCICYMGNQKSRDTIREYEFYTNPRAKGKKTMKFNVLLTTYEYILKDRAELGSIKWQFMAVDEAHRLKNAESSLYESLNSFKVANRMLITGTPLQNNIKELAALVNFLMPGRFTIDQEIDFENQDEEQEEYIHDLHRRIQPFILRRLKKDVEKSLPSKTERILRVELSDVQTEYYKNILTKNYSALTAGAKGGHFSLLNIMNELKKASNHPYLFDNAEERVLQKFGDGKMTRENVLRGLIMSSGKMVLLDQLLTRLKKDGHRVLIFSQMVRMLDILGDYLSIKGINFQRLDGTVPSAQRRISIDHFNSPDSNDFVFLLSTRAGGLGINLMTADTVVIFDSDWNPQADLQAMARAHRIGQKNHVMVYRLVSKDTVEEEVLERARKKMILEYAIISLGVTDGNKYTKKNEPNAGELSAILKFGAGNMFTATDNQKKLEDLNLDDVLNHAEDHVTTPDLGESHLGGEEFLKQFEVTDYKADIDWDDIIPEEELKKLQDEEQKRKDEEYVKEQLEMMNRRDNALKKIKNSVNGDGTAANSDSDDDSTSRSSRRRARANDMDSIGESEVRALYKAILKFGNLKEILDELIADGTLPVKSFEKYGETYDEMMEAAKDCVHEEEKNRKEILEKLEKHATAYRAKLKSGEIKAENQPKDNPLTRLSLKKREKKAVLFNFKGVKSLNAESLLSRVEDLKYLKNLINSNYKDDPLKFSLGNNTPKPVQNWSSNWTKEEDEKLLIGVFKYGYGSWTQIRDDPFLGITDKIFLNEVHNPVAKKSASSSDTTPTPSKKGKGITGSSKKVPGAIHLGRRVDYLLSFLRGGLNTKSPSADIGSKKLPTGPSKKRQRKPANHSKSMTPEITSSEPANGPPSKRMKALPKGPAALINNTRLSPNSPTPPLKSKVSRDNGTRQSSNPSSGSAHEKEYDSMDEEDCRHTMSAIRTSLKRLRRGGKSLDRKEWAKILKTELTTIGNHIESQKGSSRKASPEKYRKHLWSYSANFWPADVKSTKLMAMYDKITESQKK

Row | Compound | Percent Effect [1] [%] | Percent Effect [2] [%] | Percent Effect [3] [%] | Percent Effect [4] [%] | Percent Effect (Trypanosoma cruzi) [%] | Percent Effect [5] [%] | Percent Effect [6] [%] | Percent Effect (Homo sapiens) [%] | Percent Effect [7] [%] | Percent Effect [8] [%] | Percent Effect [9] [%]
1 | CC(C)c1nc(CN2CCN(C(C)c3nc(C4CC4)no3)CC2)no1 (configuration not stated) | -0.845 | -3.8 | 4.42 | 1.01 | -1.13 | 1.07 | 3.09 | -8.78 | 2.08 | 2.53 | 2.13
2 | CCc1nnc2n1CCN(C(=O)c1cnc3ccccc3n1)C2 | -4.63 | 4.17 | -7.62 | 28.2 | 3.79 | 17.2 | 12.5 | -6.01 | 5.26 | 12.8 | -3.35
3 | COc1ccc(NC(=O)C(c2cccc(F)c2)N2CCOCC2)cc1 (configuration not stated) | -1.48 | 0 | 4.04 | 2.98 | -5.75 | 3.55 | 13.5 | 0.224 | 6.38 | 10.4 | -3.15
4 | COCC1Cn2nnc(-c3cnn(C)c3)c2CN1Cc1ccco1 (configuration not stated) | -2.03 | 2.7 | -7.24 | 5.87 | 1.37 | 23.8 | 9.72 | -17.4 | 11.9 | 15.8 | -5.92
5 | CN(CCNC(=O)NCc1ccncc1)C1CCCC1 | -0.694 | -5.41 | -4.53 | 1.79 | -3.3 | 0.401 | -6.31 | 7.43 | 1.48 | -1.24 | 2.18
6 | O=C(CCc1ccc(Br)cc1F)NS(=O)(=O)c1ccc2c(c1)OCCO2 | -4.85 | -6.33 | 13.3 | 0.4 | -2.15 | 1.07 | 4.97 | 18.6 | -18.8 | -17.7 | -2.67
7 | COc1ccc(CNCC2CC2)cc1F | -3.45 | 0 | 3.06 | 6.66 | 1.56 | -1.67 | 3.47 | -5.14 | 4.95 | 3.66 | -2.56
8 | Cc1ccc(CN2CCCC3(CCN(S(C)(=O)=O)C3)C2)o1 (configuration not stated) | -3.67 | 8 | 11.7 | 5.08 | -1.97 | -4.43 | 3.96 | 15.2 | 6.38 | 14.1 | -3.22
9 | Cc1cc(C)c(CNC(=O)NCCOc2ccc3c(c2)CCC3)c(=O)[nH]1 | -3.48 | -5.26 | 0.256 | 7.3 | 9.96 | 0.383 | 0 | 3.96 | 1.47 | 0 | 3.04
10 | Cc1cccnc1CNc1cc(N2CCCC2CO)ncn1 (configuration not stated) | -2.07 | 2.6 | -9.88 | 14.4 | 2.25 | -3.56 | 8.11 | 11.7 | 2.91 | 9.76 | -6.83
11 | Cn1cnc(S(=O)(=O)NCCCN2CCCCCC2)c1Cl | -4.4 | 8.11 | -5.51 | 10.5 | -3.49 | 1.6 | 6.49 | 4.76 | 5.42 | 6.17 | -6.58
12 | COc1nn(C)c2c1CCCN(C(=O)c1ccccc1)C2 | -4.93 | 2.7 | -0.442 | -2.98 | -1.76 | -1.25 | -1.27 | 3.41 | 4.95 | 1.22 | -2.72
13 | CCOCCn1nc(C)cc1C(=O)N1CCN(C(C)C)C(CC)C1 (configuration not stated) | -4.36 | 2.7 | -2.68 | 4.47 | 6.56 | -1.43 | 10.9 | 10.2 | 3.7 | 12.2 | -1.83
14 | CC(=O)N1CCCN(C(=O)c2cnc3n[nH]c(C)c3c2)CC1 | -1.9 | 15.8 | -3.49 | 5.52 | 3.08 | 3.96 | 2.45 | -3.15 | 9.36 | 23.5 | -9.47
15 | COc1ccc(-c2noc(CN3CCc4cncnc4C3)n2)cc1 | -3.37 | -15.8 | -14.9 | 2.94 | 7.52 | 0 | 18.6 | 8.69 | 8.33 | 9.76 | 25
16 | COc1cc(CNC(=O)NCc2c(C)cc(C)[nH]c2=O)ccc1C | -6.17 | 7.89 | -0.139 | 4.36 | 5.64 | 1.15 | 11.9 | 6.94 | 2.45 | 12.2 | -9.57
17 | CC(NC(=O)N(C)Cc1ccc(Cl)s1)c1ccccn1 (configuration not stated) | -2.39 | 13.9 | 9.06 | -0.224 | 0.308 | 1.07 | 6.86 | 14.4 | 3.12 | 12.7 | -14.9
18 | COc1cc(C)c(C(C)NC(=O)Nc2nnc(C)s2)cc1OC (configuration not stated) | -4.05 | 5.41 | -4.62 | 14.6 | 7.72 | 1.24 | 7.64 | 11.2 | 2.15 | 11.1 | -3.99
19 | CCc1cnc(CN(C)C2CCN(CCS(C)(=O)=O)C2)o1 (configuration not stated) | -1.6 | -1.39 | -3.86 | -4.8 | -5.54 | 2.21 | 3.51 | -7.25 | 0 | 2.56 | 0.436
20 | Cc1cccc(NC(=O)CNC(=O)Cn2ncc(Cl)c(Cl)c2=O)c1C | -1.81 | 0 | 26 | 2.69 | -8.4 | 0 | 16.6 | 23.8 | 11.9 | -1.22 | 7.2
21 | Cc1cc(N2CCCN(C(=O)Cc3csc(C)n3)CC2)ccn1 | 0.872 | 5.41 | 0.202 | -1.96 | -2.7 | 4.76 | 20.2 | 9.24 | 2.65 | 9.76 | -3.36
22 | O=C(c1cccnc1)N1CC[C@H](OCC2CC2)[C@@H]1Cc1cccnc1 | -0.924 | 13.3 | 5.44 | -0.245 | -4.44 | -43.2 | 2.73 | -15.6 | 1.04 | -10 | -6.48
